# Compound activity as filed in PubChem.
# Rows were chosen to be rich in hits. Some 6.8% of all compounds tested hit in one or more screens of this group.
# MCF10A rerep = DNA re-replication induction in MCF 10a cells | MCF 10A DNA re-replication, Hoechst nuclear intensity, 48 h | Potency, µM (top dose mostly 46.1 µM), for the others: at the top dose activity, positive = re-replication, hits mostly activators | actives 2.9% (n = 350,000) | AID 624296; further: % of control where 0% means no effect; nearly all actives have a fitted effect of over 50% in size
# KB-V1 cytotox = KB-V1 MDR subline cytotoxicity; actives 3.4% (n = 400,000); KB-V1 MDR cells viability, CellTiter-Glo, 72 h; Potency, µM (doses to about 46.1 µM), actives largely listed as cytotoxic; AID 1347076; further: on the % scale 0 is the no-effect control and ±100 the full control effect; nearly all actives have a fitted effect of over 60% in size
#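 Cytotoxicity via CellTiter-Glo luminescence after 72 h compound exposure at 37 degrees C. Cells: drug-selected KB-V1 line, DMEM phenol-red free plus 10% FBS. Compounds tested at multiple concentrations; normalized data fitted to concentration-effect curves.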
# SW480 rerep = DNA re-replication induction in SW480 cells | actives 1.8% (n = 340,000) | Potency, µM (doses to about 46.1 µM), without a hit: at the top dose re-replication activation, hits mostly activators | SW480 DNA re-replication, Hoechst DNA content imaging, 48 h | AID 624297; further: % of control where 0% means no effect; nearly all actives have a fitted effect of over 55% in size
#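 Readout is total intensity of Hoechst-stained nuclei, excited at 405 nm and collected at 500-530 nm. Compound treatment lasted 48 hr at 37 C in 5% CO2 before staining.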
# TSG101-PTAP inh = blocks PTAP/TSG101 interaction to inhibit HIV-1 budding; Q99816; Fluorescence polarization, FITC-PTAP peptide / Tsg101 binding; Potency, µM (top dose mostly 115 µM), for inactives: top-dose activity change, negative = inhibition, actives largely listed as inhibitors; 340,000 tested, under 10 active; AID 493005; active means well fitted inhibition curve with a large enough effect in the main read-out, with a control signal flat, not every such curve was filed as active; inconclusive means small, poorly fitted or top-dose-only effect, or effect the other way, or a change in a side signal; inactive means no such curve, though single readings can be large or run the other way; further: % of control where 0% means no effect
# Target sequence (Q99816 whole entry, looked up): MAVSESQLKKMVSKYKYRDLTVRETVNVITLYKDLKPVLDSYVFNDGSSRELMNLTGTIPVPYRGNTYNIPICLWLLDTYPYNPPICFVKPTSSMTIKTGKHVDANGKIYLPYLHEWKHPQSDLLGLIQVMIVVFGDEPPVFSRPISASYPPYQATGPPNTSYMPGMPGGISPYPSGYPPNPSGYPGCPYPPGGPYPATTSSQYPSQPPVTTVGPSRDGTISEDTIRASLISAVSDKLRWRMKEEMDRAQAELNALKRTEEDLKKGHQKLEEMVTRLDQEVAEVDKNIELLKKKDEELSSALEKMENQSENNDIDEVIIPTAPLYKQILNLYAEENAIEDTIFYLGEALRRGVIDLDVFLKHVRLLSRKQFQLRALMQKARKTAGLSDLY
#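 Steps: Tsg101 binding domain dispensed (10 uM final), compounds pinned in DMSO, FITC-labeled PTAP-motif peptide added (50 nM final); after 20 min binding at room temperature, polarization measured.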
# PINK1 expr mod = PINK1 expression modulation; actives 0.2% (n = 410,000); AID 624263; PINK1 immunofluorescence, high-content cytometry, 24 h; Potency, µM (titrated, usually from 76.6 µM), without a hit: top-dose activation (PINK1 increase), actives largely listed as activators; active means well fitted activation curve with a large enough effect; inconclusive means small, poorly fitted or top-dose-only effect; cell line not stated here; further: % of control where 0% means no effect; nearly all actives have a fitted effect of over 65% in size
#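 Stable cell line treated 24 h with compounds at 5 concentrations (CCCP controls), then fixed and immunostained for PINK1 plus nuclear and cell stains; PINK1 immunofluorescence quantified by laser-scanning microplate cytometry.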
# KB-3-1 tox = KB-3-1 parental cell cytotoxicity. KB-3-1 viability, CellTiter-Glo ATP luminescence, 72 h. Potency, µM (top dose mostly 46.1 µM), usual class: cytotoxic. actives 1.4% (n = 400,000); further: on the % scale 0 is the no-effect control and ±100 the full control effect; nearly all actives have a fitted effect of over 60% in size
#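 Here the drug-naive KB-3-1 line serves as comparator for MDR sub-line selectivity; cells received compound titrations, 72 h at 37 °C, then CellTiter-Glo readout.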
# * hit, by the source's call; i = inactive; ? = inconclusive; · = no result given; [ ] = remark or other dose. Unless noted, the call rests on the fitted dose curve; in most records, active means well fitted curve in the direction sought with a large enough effect; inconclusive means small, poorly fitted or top-dose-only effect, or another doubt; inactive means no such curve, though single readings can be large; an effect the other way counts as inactive or inconclusive. Potency means the concentration at half of the fitted maximal effect.
SMILES,MCF10A rerep,KB-V1 cytotox,SW480 rerep,TSG101-PTAP inh,PINK1 expr mod,KB-3-1 tox
COc1ccccc1NS(=O)(=O)c1cccc(NC(=O)Nc2ccccc2)c1,17%,21µM*,?,0%,?,?
O=C1Nc2ccc(Br)cc2/C1=C/C(=O)c1ccc2c(c1)OCO2,3.7µM*,?,?,-8%,-2%,?
O=C(NCc1ccc2c(c1)OCO2)C1CCCN(S(=O)(=O)c2cccc3nonc23)C1 (stereo not drawn),-4%,i,-4%,5%,26%,i
CC(C)n1nc(C(=O)Nc2cccc(S(=O)(=O)NCc3ccco3)c2)c2ccccc2c1=O,11%,21µM*,0%,-3%,0%,?
CCCN(CC(=O)Nc1ccc(F)c(F)c1F)CC(=O)Nc1c(Cl)cccc1Cl,?,18µM*,?,-3%,1%,i
S=c1[nH]cc(-c2ccccc2)n1-c1ccccc1Cl,8%,13µM*,-3%,-2%,0%,i
CCOc1ccc(N2CC(NC(=O)C3CCCCC3)CC2=O)cc1 (stereo not drawn),·,·,·,·,1%,·
Cc1ccc(NC(=O)C2CCN(c3ncccn3)CC2)cc1F,·,i,·,·,1%,i
Oc1c(C(Nc2ccccn2)c2ccccc2F)ccc2cccnc12 (stereo not drawn),·,·,·,·,1%,·
COc1ccc(N(C(=O)Cn2cnc3ccccc32)C(C(=O)NC2CCCCC2)c2ccccc2)cc1 (stereo not drawn),?,i,23µM*,0%,·,i
CC(C)CCN1C(=O)CCC1(C)C(=O)NC1CCCCCC1 (stereo not drawn),-11%,18µM*,1%,·,0%[38.3 µM],i
Cc1ccc(NC(=O)c2cccc(S(=O)(=O)N3CCCC3)c2)nc1,?,i,-120%,-3%,-3%,i
CCCN(CCC)CCNS(=O)(=O)c1ccc2c(c1)CCN2C(=O)C1CCC1,2.6µM*,?,12µM*,-6%,0%[38.3 µM],i
Nc1cc([N+](=O)[O-])ccc1OCc1ccccc1,19%,?,-3%,1%,0%,i
Cc1cc2c(c(C)c1CCO[C@@H]1O[C@H](CO)[C@@H](O)[C@H](O)[C@H]1O)C(=O)[C@@H](C)[C@@H]2O,18µM*,i,-2%,-1%,0%,?
Cc1sc2ncnc(NCc3cccnc3)c2c1C,-20%,i,-28%,0%,5%,i
COc1ccc(/C=C/C(=O)N(CCC(N)=O)c2ccccc2)cc1S(=O)(=O)N1CCOCC1,-1%,i,4.6µM*,-8%,2%,i
FC(F)(F)c1nc2nc(Cl)c(Cl)nc2[nH]1,·,i,·,·,1%,?
Cc1ncc2c(c1CNC(=O)c1ccc3c(c1)OCO3)CCN(C(=O)c1csc3c1CCCC3)C2,·,·,·,·,0%,·
CCN(CC)S(=O)(=O)c1ccc2nc(NC(=O)c3cncc(Br)c3)sc2c1,·,?,·,·,-1%,i
O=[N+]([O-])c1cccc(C=NN=C2c3ccccc3-c3ccccc32)c1,7%,21µM*,-2%,-4%,2%,i
COC(=O)c1c(NC(=O)CSc2nnnn2-c2ccccc2)sc2c1CCC(C(C)(C)C)C2 (stereo not drawn),?,15µM*,-9%,2%,6%,i
CCOc1ccc(OCCC(=O)OCC(=O)N2CCN(S(=O)(=O)c3ccc(C)cc3)CC2)cc1,?,i,11%,-3%,17%,i
CC1=Nc2ccccc2/C1=C\c1sc(Nc2ccc(C)cc2)nc1O,?,1.5µM*,1.3µM*,1%,-1%,?
CCOC(=O)N1CCc2c(sc3c2c(=O)n(Cc2ccccc2)c(=O)n3CC(=O)Nc2ccccc2F)C1,·,·,·,·,0%,·
CCC(=O)N1CCc2cc(CNC(=O)Nc3cc(OC)c(OC)c(OC)c3)ccc21,·,i,·,·,1%,i
